From PubChem BioAssay
Compounds with a hit are over-represented: about 28% of the library has one in this group of screens.
CYP2C19 inhib: blocks human cytochrome P450 2C19; 96,000 compounds, 21% hits; P33261; CYP2C19 Supersomes, luciferin-H EGE luminescence, 30 min; inhibition, % at 5 µM; AID 778;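 active = CYP2C19 inhibition above a set limit at 5 µM in the primary screen, cut at about 50% in these data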
Target sequence (P33261 whole entry, looked up): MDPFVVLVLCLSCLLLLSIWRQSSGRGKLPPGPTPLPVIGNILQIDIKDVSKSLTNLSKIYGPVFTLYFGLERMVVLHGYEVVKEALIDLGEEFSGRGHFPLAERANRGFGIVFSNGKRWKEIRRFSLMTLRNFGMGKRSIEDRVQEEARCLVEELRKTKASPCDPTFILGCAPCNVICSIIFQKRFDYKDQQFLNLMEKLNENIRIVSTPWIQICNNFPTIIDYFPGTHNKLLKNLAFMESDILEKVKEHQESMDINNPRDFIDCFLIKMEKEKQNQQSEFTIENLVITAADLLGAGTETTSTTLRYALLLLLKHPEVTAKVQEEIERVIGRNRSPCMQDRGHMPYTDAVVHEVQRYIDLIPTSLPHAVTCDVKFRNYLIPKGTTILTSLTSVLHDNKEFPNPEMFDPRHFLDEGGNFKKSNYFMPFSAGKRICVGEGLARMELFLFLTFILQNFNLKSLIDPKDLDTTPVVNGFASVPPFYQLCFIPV
PLK1 kinase inh: PLK1 (human) kinase inhibition | P53350 | recombinant PLK1 kinase, TR-FRET peptide phosphorylation | inhibition, % at 10 µM | 97,000 compounds, 0.53% hits;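 active = inhibition of 50% or more in the single-concentration screen; inactive = inhibition below 50%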
Plk1 PBD FP: inhibitors of human Plk1 polo box domain binding; P53350; Plk1 PBD phosphopeptide binding, fluorescence polarization; inhibition, %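 (tested at about 20 µM)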; 97,000 compounds, 0.13% hits; AID 693; in the data active = inhibition above about 34%, passing the limit was not always enough
CYP2C19 activ: cytochrome P450 2C19 (human) activation; P33261; recombinant CYP2C19, luciferin-H EGE luminescence; active compounds read high; 0 = fully inhibited enzyme, 1 = untreated enzyme; activation factor at 5 µM; 96,000 tested, under 10 active; AID 1025;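 active = activation factor of at least 2 at 5 µM in the primary screen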
CYP2C9 act: activators of human CYP2C9 | P11712 | recombinant CYP2C9, luciferin-H conversion, luminescence; active compounds read high; factor 1 = untreated enzyme, 0 = blocked | activation factor at 5 µM | 96,000 compounds, 1.4% hits;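 active = activation factor of 2 or more for CYP2C9 at a 5 µM dose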
CYP2C9 inh: inhibitors of human CYP2C9; P11712; CYP2C9 Supersomes, luciferin-H conversion, luminescence; inhibition, % at 5 µM; 96,000 compounds, 20% hits; AID 777;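 active = blocking of liver enzyme CYP2C9 beyond about 50% at 5 µM, limit read from the data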
Each line names hits and unclear results; the compound was inactive in the other large screens.

O=C(CSCC(=O)OCC(=O)c1ccc(Br)cc1)Nc1cccc2ccccc12	none
Cc1ccc(C(=O)NCCNc2ccc(Cl)cc2[N+](=O)[O-])o1	CYP2C9 inh 55
CCOc1ccccc1C(=O)NCC(=O)OCC(=O)N1C(C)CCCC1C (centres undefined)	none (no result: CYP2C19 inhib, CYP2C19 activ, CYP2C9 act, CYP2C9 inh)
CCCCn1c(SCC(=O)NCCOC)nc2ccc(N3CCOCC3)cc2c1=O	none
COc1ccc(NC(=O)c2cccnc2C(=O)O)c(OC)c1	none
Cc1ccccc1Cn1cc(NC(=O)COc2ccccc2)cn1	none
O=C(c1cc(-c2ccccc2)on1)N1CCN(Cc2ccc3c(c2)OCO3)CC1	CYP2C19 inhib 70, CYP2C9 inh 68
Cc1cc(NC(=O)c2cc3n(n2)C(C(F)(F)F)CC(c2ccco2)N3)no1 (centres undefined)	CYP2C9 inh 51
O=C(CSc1nnc(-c2cc3ccccc3cc2O)n1Cc1ccco1)N1CCc2ccccc2C1	CYP2C19 inhib 57, CYP2C9 inh 81
O=c1c2ccccc2nc(/C=C/c2ccc([N+](=O)[O-])o2)n1CCCO	none
O=C(CSc1nnc(CN2CCOCC2)n1-c1ccccc1)N1CCc2ccccc21	CYP2C9 inh 63
COc1ccc(Cl)c(N2CCN(CCCNC(=O)Nc3ccc(C)cc3)CC2)c1	none
COc1cc(OC)cc(-c2nnc(SCC(=O)N3CCCC3)o2)c1	none
CCOC(=O)c1ccc(-c2c(C(=O)OCC)oc3cc(O)c(CC)cc3c2=O)o1	CYP2C19 inhib 67.7, CYP2C9 inh 96.8
Cc1ccc(SCc2[nH]nc3c2C2(CCSCC2)C(C#N)=C(N)O3)cc1	none
CCOC(=O)Nc1sc2c(c1C#N)CCC(C)C2 (centres undefined)	none (no result: CYP2C19 inhib, CYP2C19 activ, CYP2C9 act, CYP2C9 inh)
O=C(OCc1cc(Cl)ccc1OC(F)F)c1cc(S(=O)(=O)O)ccc1O	CYP2C9 inh 73
O=C(NCCCn1ccnc1)C1CC2CCC1C2 (centres undefined)	CYP2C19 inhib 98, CYP2C9 inh 74
Cc1c(NC(=O)c2cc(=O)[nH]c(=O)[nH]2)c(=O)n(-c2ccccc2)n1C	none
CCOC(=O)N1CCN(c2cc(=O)n(-c3cccc(Br)c3)c(=O)[nH]2)CC1	none
CCCCOCCCNc1ncnc2c1[nH]c1ccccc12	CYP2C19 inhib 52.2, CYP2C9 inh 65.8
COc1ccc(C(=O)NCCC2=CCCCC2)cc1OC	CYP2C19 inhib 66
Cc1noc(C)c1CSc1nc2ccccc2n1C	CYP2C19 inhib 89, CYP2C9 inh 62 (no result: PLK1 kinase inh, Plk1 PBD FP)
O=c1cc(CN2CCOCC2)c2c(ccc3ccccc32)o1	none
COc1ccc(CCNC(=O)c2cc(C(C)C)on2)cc1OC	none (no result: PLK1 kinase inh, Plk1 PBD FP)
CCCCOc1ncnc2c1[nH]c1ccc(F)cc12	none
CCN(CC)S(=O)(=O)c1cccc(-c2nnc(SCc3nnc(-c4cccs4)o3)n2N)c1	CYP2C19 inhib 58, CYP2C9 inh 76
CC12COC3(C(=O)Nc4nccs4)CC1CCC32C (centres undefined)	CYP2C19 inhib 59.6
CCCCN(CCCNC(=O)c1c(C)cc(=O)oc1C)c1ccccc1	CYP2C19 inhib 51.1, CYP2C9 inh 90.5
CCN(Cc1nc2ccccc2c(=O)[nH]1)Cc1nc2cc(OC)c(OC)cc2c(=O)[nH]1	none
CCCCNC(=O)c1ccccc1NC(=O)CCSc1ccccc1	CYP2C19 inhib 93, CYP2C9 inh 81
O=C(Cn1c(O)c(/C=C2\C=Nc3ccc(Br)cc32)sc1=O)N1CCCC1	CYP2C19 inhib 69.5, CYP2C9 inh 90.7
CC1C(=NO)C(C)C(c2ccccc2)NC1c1ccccc1 (centres undefined)	CYP2C19 inhib 98.0
Cc1onc(-c2ccccc2)c1C(=O)Nc1sc2c(c1C#N)CCC(C)C2 (centres undefined)	CYP2C9 inh 92
Cc1nc2cccc(C(=O)NCc3ccccc3)c2o1	CYP2C9 inh 62.1
C=CCn1c(CCNC(=O)c2cccs2)nnc1SCC(=O)Nc1cccc(C(C)=O)c1	CYP2C9 inh 74.5
CCOC(=O)CC1C(=O)NCCN1C(=O)NC1CCCCC1 (centres undefined)	none
CN1/C(=C\C(=O)c2cccs2)Sc2ccccc21	none
Cc1nnc(C)n1/N=C/c1ccc(O)cc1	none
N=c1c(C(=O)NCc2ccc3c(c2)OCO3)cc2c(=O)n3ccccc3nc2n1Cc1cccnc1	CYP2C9 inh 67 (no result: PLK1 kinase inh, Plk1 PBD FP)
CCOC(=O)c1ccc(OCc2nc(-c3cccs3)no2)cc1	CYP2C9 inh 67.3
CCOc1ccc(S(=O)(=O)N(C)c2ccc(OCC(=O)N3CCOCC3)cc2)cc1	CYP2C9 inh 74.4
CC(=O)Nc1ccccc1C(=O)N1CC2(C)CC1CC(C)(C)C2 (centres undefined)	none
Cc1c(NC(=O)CSc2nc3ccccc3s2)c(=O)n(-c2ccccc2)n1C	none
Cc1ccc(CSc2nnc(-c3ccncc3)n2C)cc1	CYP2C19 inhib 73
CCCCNCC(=O)Nc1ccc(NC(=O)CNCCCC)cc1	none
FC(F)(F)c1nc(N2CCN(c3ccccc3)CC2)nc2c1CCCCC2	none (no result: PLK1 kinase inh, Plk1 PBD FP)
CCN1CCN(Cc2ccc(NC(=O)CC3Oc4ccc(C)cc4NC3=O)cc2)CC1 (centres undefined)	none
Cc1ccc(-c2nc(C#N)c(NCc3ccco3)o2)cc1	CYP2C9 inh 58 (no result: PLK1 kinase inh, Plk1 PBD FP)
C1CNCCOCCNCCN1	none
Cn1c(=O)oc2cc(S(=O)(=O)NCc3ccccc3)ccc21	CYP2C19 inhib 59.2
COc1ccc(C2(O)CCN(CCCCOc3ccccc3)CC2)cc1	none
O=C(Cc1cccs1)Nc1nc(-c2ccccc2)cs1	CYP2C19 inhib 50.7, CYP2C9 inh 60.7
COC(=O)CCC(=O)Nc1sc2c(c1C#N)CCCC2	none
CC1(C)CC2CC(C)(CN2S(=O)(=O)c2ccc(N)cc2)C1 (centres undefined)	CYP2C19 inhib 74.5
Brc1ccc2c(c1)OCCOCCOc1cc(Br)ccc1OCCOCCOCCO2	CYP2C19 inhib 88.1, CYP2C9 inh 84.8
CCOC(=O)C1CCN(c2c(Nc3ccc4c(c3)OCCO4)c(=O)c2=O)CC1	none
Cc1ccc2nc(NC(=O)C3CCCN(S(=O)(=O)c4cnc[nH]4)C3)sc2c1 (centres undefined)	CYP2C9 inh 51.1
COC(=O)C1=C(C)N=C2SCCC(=O)N2C1c1ccc(C(=O)OC)cc1 (centres undefined)	CYP2C19 inhib 88.3, CYP2C9 inh 54.6
CC(=O)N(CCC1(C(C)C)CCOC(C)(C)C1)Cc1ccco1 (centres undefined)	none
COc1ccccc1N1CCN(c2nc3c(C)cccn3c(=O)c2C=O)CC1	CYP2C19 inhib 68.9
